Compounds with a hit are over-represented: about 6.8% of the library has one in this group of screens.
Autofluor 339 – intrinsic fluorescence of library compounds, ex339/em460 – biochemical, MLSMR library, data from DPM-DC assay, artefact control, profiling panel; compound autofluorescence, ex339/em460 nm, NADH buffer; hits give high values; 1 = no-compound wells, NADH background; fluorescence fold increase at 10 µM; 65,000 tested, 5.5% active;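 active = at 10 µM, mean starting fluorescence two-fold or more over control wells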;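 also: signal is the first read of a kinetic run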
Abs 340nm – compounds absorbing at 340 nm | AID 708 | 65,000 tested, under 10 active | fold change at 10 µM | compound absorbance at 340 nm, fold over control;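 active = at 10 µM dose, initial 340 nm absorbance at least 2 fold that of control wells; inactive = change under 2 fold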;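 also: initial absorbance extrapolated from kinetic A340 decline of NADH oxidation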
PMK inhibit – blocks S. pneumoniae phosphomevalonate kinase. AID 539. purified PMK, PK/LDH-coupled NADH absorbance 340 nm. 65,000 tested, 0.49% active. inhibition, % at 10 µM;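 active = top-ranked compounds by inhibition in the single 10 µM screen, taking a fixed number of the strongest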
DPM-DC inhibit – S. pneumoniae DPM-DC inhibition; purified DPM-DC, PK/LDH coupled NADH fluorescence; calls only at 10 µM; 65,000 tested, 0.49% active;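 active = the 320 compounds with the highest percent inhibition in the single-dose primary screen, excluding strongly autofluorescent ones, cut at about 32% in these data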;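 also: kinetic rate of NADH fluorescence loss reporting ADP formed by the decarboxylase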
NADH enzymes – inhibitors of enzymes used to reach an NAD/NADH endpoint; coupled PK/LDH NADH assays, four targets; IC50, µM (series often up to 10 µM); 65,000 tested, 0.02% active;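 active = single-dose screening hits from any of four coupled enzyme assays that gave an IC50 when retested across doses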;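 also: the DPM-DC format reads NADH fluorescence rather than 340 nm absorbance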
Spn MK inh – inhibitors of Streptococcus pneumoniae mevalonate kinase. 65,000 tested, 0.48% active. AID 555. purified MK, PK/LDH-coupled NADH absorbance 340 nm. inhibition, % at 10 µM;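 active = ranked among the strongest by inhibition in the single 10 µM screen, a fixed top-ranked set picked for dose follow-up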
Of the large screens only hits and unclear results are named; the others gave an inactive call; [ ] = dose if it differs, or a comment.

c1ccc(N2CCN(c3nc4ccccc4n4nnnc34)CC2)cc1	none
COCc1cc(C)nc2sc(C(=O)OC(C)C)c(N)c12	Autofluor 339 2.14
COc1ccc(CNC(=O)c2cc3c(=O)n4ccccc4nc3n(Cc3cccnc3)c2=N)cc1	none
COc1ccccc1Oc1coc2c(CN3CCN(C)CC3)c(O)ccc2c1=O	Autofluor 339 3 (not shown: DPM-DC inhibit)
Cc1cc(C)cc(Nc2ccc(C(=O)O)cc2N)c1	Autofluor 339 2.9
N#Cc1nc(Cc2ccccc2)oc1N1CCC(C(N)=O)CC1	none
O=C(NC1CCCC1)c1cnn2c(C(F)(F)F)cc(-c3ccc4c(c3)OCO4)nc12	Autofluor 339 2.1
Cc1ccccc1OCc1nnc2n1CC(C)S2 (stereo not given)	none
Nc1nc2n(n1)C(c1cccs1)CC(c1ccc(F)cc1)N2 (stereo not given)	none
CCN(CC)C(=O)c1sc2nc(-c3ccccn3)[nH]c(=O)c2c1C	Autofluor 339 3.4, DPM-DC inhibit active
Cc1cc(C)c2oc(-c3ccc(Cl)c(NC(=O)c4ccc(C#N)cc4F)c3)nc2c1	Autofluor 339 4 (not shown: DPM-DC inhibit)
c1cncc(-c2nc(Oc3ccc(-c4nnco4)cc3)c3c4c(sc3n2)CCCC4)c1	Autofluor 339 2.1 (not shown: DPM-DC inhibit)
O=S(=O)(c1ccc(-c2cn3ccccc3n2)cc1)N1CCOCC1	Autofluor 339 2.2 (not shown: DPM-DC inhibit)
Cc1cc(C)n2nc3nc(N4CCCC4)nc(-c4ccccc4)c3c2n1	Autofluor 339 3.2
c1nc(NCC2CCCO2)c2[nH]cnc2n1 (stereo not given)	none
O=c1c2cc(N3CCOCC3)ccc2[nH]c(=S)n1CCCN1CCN(c2ccccc2F)CC1	Autofluor 339 3.5, DPM-DC inhibit active
N#Cc1c(-c2ccco2)cc(-c2cccnc2)nc1N	Autofluor 339 3.7 (not shown: DPM-DC inhibit)
O=C(Nc1cccc(C(F)(F)F)c1)N1CCC(c2nc(-c3ccc(F)cc3)no2)CC1	none
O=c1[nH]c(CSc2nnc(NCCCN3CCOCC3)s2)nc2cc(Cl)ccc12	none
Cc1nn2c(N3CCN(c4ccccn4)CC3)cc(C(C)C)nc2c1-c1ccccc1	Autofluor 339 3.1
COc1ccccc1-n1c(=S)sc2c(=O)n(Cc3ccco3)c(SC)nc21	none
O=C(O)CCCC(=O)N1CCN(c2nc(-c3ccccc3)c3ccccc3n2)CC1	Autofluor 339 2.1 (not shown: DPM-DC inhibit)
CCOC(=O)C1CCCN(C(=O)c2cnn3c(C(F)(F)F)cc(-c4ccccc4)nc23)C1 (stereo not given)	none
Cc1cc(NC(=O)c2cccc(C(=O)Nc3cc(C)on3)n2)no1	none
O=C(CCn1c(=O)c2sccc2n(Cc2cc(=O)n3ccccc3n2)c1=O)NCc1ccco1	Autofluor 339 2.2
CCc1cc2c(=O)c(-c3nc4ccccc4[nH]3)coc2c(CN2CCC(C)CC2)c1O	none
Cc1cccc(-n2c(=O)[nH]c3c(C(N)=O)nc(C(C)C)nc32)c1	Autofluor 339 4.95 (not shown: DPM-DC inhibit)
Cc1ccc2c(COC(=O)c3cnc(C)cn3)cc(=O)oc2c1	none
CC(=O)Nc1cccc(-c2nnc(SCc3ccccc3C#N)n2C)c1	none
Cc1nnc2sc(-c3cccc4ccccc34)nn12	Autofluor 339 2.2
c1csc(-c2csc3nc(CN4CCOCC4)nc(NCc4ccc5c(c4)OCO5)c23)c1	none
Cn1cc(S(=O)(=O)Cc2ccc(F)cc2)c2ccccc21	none
COc1cc(-c2c(C#N)c(N)nc3c2c(C)nn3-c2ccc(C)c(C)c2)cc(OC)c1OC	Autofluor 339 3.79 (not shown: DPM-DC inhibit)
Clc1ccc2nc(N3CCNCC3)nc(-c3ccccc3)c2c1	Autofluor 339 2.28 (not shown: DPM-DC inhibit)
COc1ccc2[nH]c(=O)c(CN(CCN(C)C)C(=O)NCc3ccccc3)cc2c1	Autofluor 339 3.8
COc1ccc2c(C)c(Cl)c(=O)oc2c1	Autofluor 339 2.2 (not shown: DPM-DC inhibit)
CN(C)c1ccc(C2C=C(c3ccc(Cl)cc3OC(F)F)Nc3ncnn32)cc1 (stereo not given)	none
N#Cc1nc(-c2ccco2)oc1NCCCN1CCOCC1	Autofluor 339 3.6 (not shown: DPM-DC inhibit)
COc1ccc2[nH]c(=O)c(CN(C(=O)c3ccccn3)C3CCCCC3)cc2c1	Autofluor 339 2.9
CN1C(=S)SC(C)(C)C1(C)NO (stereo not given)	none
CCOC(=O)C(C)Sc1ccc2nnc(-c3ccc(F)cc3)n2n1 (stereo not given)	Autofluor 339 2.15
COc1ccccc1N1CCN(C/C=C/c2ccc(N(C)C)cc2)CC1	none
Nc1cc(C(F)(F)F)ccc1C(=O)O	Autofluor 339 2.1 (not shown: DPM-DC inhibit)
COc1cccc(C2CC(c3ccccc3Cl)n3ncnc3N2)c1 (stereo not given)	none
COc1cc(C(=O)N2CCN(Cc3ccccc3C(F)(F)F)CC2)cc(OC)c1OC	Spn MK inh 45
CCOC(=O)Cc1csc(SCc2nc3ccccc3c(=O)[nH]2)n1	none
CC(C)OCCCn1c(=S)[nH]c2ccc(N3CCOCC3)cc2c1=O	Autofluor 339 3.7
COc1ccccc1/C=C/CN1CCOCC1	Spn MK inh 44
O=C(NCc1ccccn1)c1cn(CCc2ccccc2)nn1	none
N#Cc1nc(-c2ccc(Cl)cc2)oc1N1CCCCC1	Autofluor 339 2.4 (not shown: DPM-DC inhibit)
COc1ccc2c(c1)OC1(C)CC2C(C(=O)c2ccccc2OC)C(=O)N1 (stereo not given)	PMK inhibit 28
COC(=O)c1nc(-c2ccc(C)cc2)oc1N(C)C	Autofluor 339 5 (not shown: DPM-DC inhibit)
CCn1c(CNc2ccc(C)cc2C)nnc1SCC(=O)N1CCCc2ccccc21	none
COc1ccc(-c2ncc3ccccn23)cc1	Autofluor 339 3.23 (not shown: DPM-DC inhibit)
CCCN(CCC)S(=O)(=O)c1cc(Br)cc2c1N(C(=O)CC)CC2	none
O/N=C1/CCc2nonc2/C1=N/O	none
COc1cc(/C=N/n2nnnc2N)ccc1O	none
Cc1nn2cc(-c3ccc(N)cc3)nc2s1	none
Cc1cccn2c(=O)c3cc(C(=O)NC4CCCC4)c(=N)n(C4CCCC4)c3nc12	Autofluor 339 2.35 (not shown: DPM-DC inhibit)
Cc1cccn2c(=O)c3cc(C(=O)N(C)C)n(C)c3nc12	Autofluor 339 4.9 (not shown: DPM-DC inhibit)
Nc1ccc2oc(-c3ccccn3)nc2c1	none
CCOc1ncccc1C(=O)OCC(=O)c1c(N)n(C)c(=O)n(C)c1=O	none
COc1ccc(OC)c(C2C(C(=O)c3ccc(C)o3)=C(O)C(=O)N2CCCN2CCOCC2)c1 (stereo not given)	none
O=C1c2ccc(-c3nc4ccccc4o3)cc2C(=O)N1Cc1cccnc1	Autofluor 339 2.1 (not shown: DPM-DC inhibit)

Assay outcomes (PubChem)
